SMILES strings stand for the structures.

The values below come from ChEMBL document CHEMBL2218924, “A broad activity screen in support of a chemogenomic map for kinase signalling research and drug discovery” (Biochem J, 2013).

For assay [1], the target named is ALK tyrosine kinase receptor (Homo sapiens) (UniProt Q9UM73). To be noted: at 10 µM.
The target of assay [2] is T1, Activin receptor type-1B (Homo sapiens) (UniProt P36896).
T1 sequence (whole entry): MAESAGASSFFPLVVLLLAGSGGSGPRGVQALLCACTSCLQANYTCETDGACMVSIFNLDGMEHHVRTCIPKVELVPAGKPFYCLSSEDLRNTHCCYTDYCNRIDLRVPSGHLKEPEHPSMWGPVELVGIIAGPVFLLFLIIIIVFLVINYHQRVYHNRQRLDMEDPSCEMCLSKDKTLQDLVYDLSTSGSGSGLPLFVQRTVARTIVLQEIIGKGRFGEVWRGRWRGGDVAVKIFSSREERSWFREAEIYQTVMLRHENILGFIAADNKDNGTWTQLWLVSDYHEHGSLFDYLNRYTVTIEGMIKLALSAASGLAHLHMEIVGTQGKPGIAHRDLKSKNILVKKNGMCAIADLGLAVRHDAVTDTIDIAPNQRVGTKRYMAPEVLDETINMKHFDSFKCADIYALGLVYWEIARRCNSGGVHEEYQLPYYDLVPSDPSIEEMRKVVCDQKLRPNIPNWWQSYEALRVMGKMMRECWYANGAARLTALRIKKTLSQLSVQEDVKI
To be noted: at 1 µM.

In assay [3] the target is T1, Activin receptor type-1B (Homo sapiens). To be noted: at 10 µM.
Assay [4] deals with T2, AMP-activated protein kinase (AMPK) alpha-1/beta-1/gamma-1 (Homo sapiens) (UniProt P54619+Q9Y478+Q13131). To be noted: at 1 µM.
The target of assay [5] is T2, AMP-activated protein kinase (AMPK) alpha-1/beta-1/gamma-1 (Homo sapiens). To be noted: at 10 µM.
Assay [6] has as its target T3, AMP-activated protein kinase, AMPK (Homo sapiens) (UniProt P54646+O43741+P54619+Q9UGJ0+Q9Y478+Q13131+Q9UGI9). To be noted: at 1 µM.
The target in assay [7] is T3, AMP-activated protein kinase, AMPK (Homo sapiens). To be noted: at 10 µM.
The target in assay [8] is T4, NUAK family SNF1-like kinase 1 (Homo sapiens) (UniProt O60285).
T4 sequence (whole entry): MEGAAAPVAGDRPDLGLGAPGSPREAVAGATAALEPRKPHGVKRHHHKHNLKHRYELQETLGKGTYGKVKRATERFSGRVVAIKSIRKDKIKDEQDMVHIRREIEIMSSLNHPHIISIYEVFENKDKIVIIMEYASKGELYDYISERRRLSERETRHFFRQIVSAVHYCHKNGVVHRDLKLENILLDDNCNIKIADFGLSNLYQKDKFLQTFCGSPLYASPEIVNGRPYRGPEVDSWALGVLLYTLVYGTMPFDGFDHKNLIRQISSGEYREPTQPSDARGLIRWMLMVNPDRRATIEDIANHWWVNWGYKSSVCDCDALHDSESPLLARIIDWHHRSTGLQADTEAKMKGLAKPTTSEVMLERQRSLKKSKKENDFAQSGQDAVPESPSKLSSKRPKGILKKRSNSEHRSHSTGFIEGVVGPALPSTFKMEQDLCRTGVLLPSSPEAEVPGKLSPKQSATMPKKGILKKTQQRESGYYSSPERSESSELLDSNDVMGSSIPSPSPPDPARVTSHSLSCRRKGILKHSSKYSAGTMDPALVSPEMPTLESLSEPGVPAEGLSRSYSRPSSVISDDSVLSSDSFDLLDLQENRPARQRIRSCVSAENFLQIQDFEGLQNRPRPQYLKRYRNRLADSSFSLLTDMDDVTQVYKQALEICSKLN
To be noted: at 1 µM.

Assay [9] addresses T4, NUAK family SNF1-like kinase 1 (Homo sapiens). To be noted: at 10 µM.
For assay [10], the target named is T5, Mitogen-activated protein kinase kinase kinase 5 (Homo sapiens) (UniProt Q99683).
T5 sequence (whole entry): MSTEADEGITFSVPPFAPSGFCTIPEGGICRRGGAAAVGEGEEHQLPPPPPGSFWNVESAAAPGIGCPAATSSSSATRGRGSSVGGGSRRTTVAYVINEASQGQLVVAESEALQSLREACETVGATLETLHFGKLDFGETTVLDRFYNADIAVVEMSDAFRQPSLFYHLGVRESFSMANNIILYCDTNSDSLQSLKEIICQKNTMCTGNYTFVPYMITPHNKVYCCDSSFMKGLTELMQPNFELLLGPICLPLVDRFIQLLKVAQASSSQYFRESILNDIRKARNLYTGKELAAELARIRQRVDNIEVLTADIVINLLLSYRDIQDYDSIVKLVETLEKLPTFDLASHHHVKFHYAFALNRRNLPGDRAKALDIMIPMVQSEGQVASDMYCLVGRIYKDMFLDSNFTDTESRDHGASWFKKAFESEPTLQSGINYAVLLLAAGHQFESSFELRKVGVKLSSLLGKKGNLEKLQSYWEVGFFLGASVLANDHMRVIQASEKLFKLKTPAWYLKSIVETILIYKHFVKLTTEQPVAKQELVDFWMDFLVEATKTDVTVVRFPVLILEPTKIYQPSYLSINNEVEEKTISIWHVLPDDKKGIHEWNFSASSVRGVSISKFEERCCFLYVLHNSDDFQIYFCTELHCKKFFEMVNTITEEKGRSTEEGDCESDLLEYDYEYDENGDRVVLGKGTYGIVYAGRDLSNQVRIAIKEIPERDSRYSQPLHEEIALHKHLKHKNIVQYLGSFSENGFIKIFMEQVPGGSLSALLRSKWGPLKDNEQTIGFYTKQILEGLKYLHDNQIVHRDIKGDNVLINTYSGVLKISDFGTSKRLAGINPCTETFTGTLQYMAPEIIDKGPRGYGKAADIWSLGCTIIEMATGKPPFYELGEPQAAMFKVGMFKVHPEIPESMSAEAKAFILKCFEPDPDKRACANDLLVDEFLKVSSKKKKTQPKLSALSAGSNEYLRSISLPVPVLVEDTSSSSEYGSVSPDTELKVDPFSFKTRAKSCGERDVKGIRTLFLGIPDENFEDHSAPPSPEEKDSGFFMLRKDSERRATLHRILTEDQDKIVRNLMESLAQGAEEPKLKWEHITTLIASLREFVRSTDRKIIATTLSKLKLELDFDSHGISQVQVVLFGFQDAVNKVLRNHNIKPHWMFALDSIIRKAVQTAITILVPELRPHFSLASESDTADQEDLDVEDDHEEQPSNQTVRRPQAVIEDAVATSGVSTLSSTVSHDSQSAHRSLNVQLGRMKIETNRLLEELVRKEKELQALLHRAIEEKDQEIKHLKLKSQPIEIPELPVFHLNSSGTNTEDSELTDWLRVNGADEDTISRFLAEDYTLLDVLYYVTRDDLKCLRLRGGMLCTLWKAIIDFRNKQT
To be noted: at 1 µM.

Sequence of ALK tyrosine kinase receptor (Homo sapiens) (Q9UM73 19-1620 limits assumed): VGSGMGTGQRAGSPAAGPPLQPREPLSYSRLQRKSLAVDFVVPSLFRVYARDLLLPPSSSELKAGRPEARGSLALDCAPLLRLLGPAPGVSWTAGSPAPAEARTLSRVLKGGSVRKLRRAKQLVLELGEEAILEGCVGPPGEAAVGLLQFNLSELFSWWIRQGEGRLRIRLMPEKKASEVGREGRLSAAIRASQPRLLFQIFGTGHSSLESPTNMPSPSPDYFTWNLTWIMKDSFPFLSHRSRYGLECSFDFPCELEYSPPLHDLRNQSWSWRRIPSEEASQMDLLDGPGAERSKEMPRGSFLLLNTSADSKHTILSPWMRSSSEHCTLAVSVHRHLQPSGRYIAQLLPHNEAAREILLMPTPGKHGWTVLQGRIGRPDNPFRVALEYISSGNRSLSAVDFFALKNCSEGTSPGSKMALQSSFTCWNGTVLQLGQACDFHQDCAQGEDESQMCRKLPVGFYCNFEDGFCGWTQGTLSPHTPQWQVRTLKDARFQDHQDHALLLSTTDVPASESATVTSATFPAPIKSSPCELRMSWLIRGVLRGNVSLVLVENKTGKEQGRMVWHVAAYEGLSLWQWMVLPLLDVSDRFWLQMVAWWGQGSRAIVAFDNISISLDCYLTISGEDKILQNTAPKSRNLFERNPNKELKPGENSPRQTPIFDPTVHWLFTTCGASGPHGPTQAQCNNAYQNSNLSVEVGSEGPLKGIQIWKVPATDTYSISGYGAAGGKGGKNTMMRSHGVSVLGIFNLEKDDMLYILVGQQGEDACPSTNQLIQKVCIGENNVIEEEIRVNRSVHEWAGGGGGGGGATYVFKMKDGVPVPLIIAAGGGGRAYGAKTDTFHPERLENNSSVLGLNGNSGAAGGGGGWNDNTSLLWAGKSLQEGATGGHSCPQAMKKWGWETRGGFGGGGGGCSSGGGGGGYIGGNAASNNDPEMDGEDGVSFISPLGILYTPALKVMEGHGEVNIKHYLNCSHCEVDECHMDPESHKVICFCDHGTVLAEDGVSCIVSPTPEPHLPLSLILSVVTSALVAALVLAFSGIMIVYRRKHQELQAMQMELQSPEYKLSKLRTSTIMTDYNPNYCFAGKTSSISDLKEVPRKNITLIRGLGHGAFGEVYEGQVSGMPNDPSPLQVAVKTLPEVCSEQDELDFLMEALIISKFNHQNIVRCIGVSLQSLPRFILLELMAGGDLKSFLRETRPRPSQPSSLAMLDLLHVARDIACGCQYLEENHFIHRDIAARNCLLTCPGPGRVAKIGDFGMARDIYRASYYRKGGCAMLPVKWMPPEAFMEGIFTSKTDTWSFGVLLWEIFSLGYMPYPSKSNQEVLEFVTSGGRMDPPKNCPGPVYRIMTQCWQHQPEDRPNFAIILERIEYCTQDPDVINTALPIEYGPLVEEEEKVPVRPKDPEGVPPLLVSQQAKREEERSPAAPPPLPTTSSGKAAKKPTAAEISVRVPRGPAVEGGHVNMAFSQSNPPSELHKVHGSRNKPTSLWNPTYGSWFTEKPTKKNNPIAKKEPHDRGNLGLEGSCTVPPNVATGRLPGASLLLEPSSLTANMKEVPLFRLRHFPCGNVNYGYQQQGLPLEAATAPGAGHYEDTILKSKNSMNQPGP
T2 sequence (P54619 whole entry): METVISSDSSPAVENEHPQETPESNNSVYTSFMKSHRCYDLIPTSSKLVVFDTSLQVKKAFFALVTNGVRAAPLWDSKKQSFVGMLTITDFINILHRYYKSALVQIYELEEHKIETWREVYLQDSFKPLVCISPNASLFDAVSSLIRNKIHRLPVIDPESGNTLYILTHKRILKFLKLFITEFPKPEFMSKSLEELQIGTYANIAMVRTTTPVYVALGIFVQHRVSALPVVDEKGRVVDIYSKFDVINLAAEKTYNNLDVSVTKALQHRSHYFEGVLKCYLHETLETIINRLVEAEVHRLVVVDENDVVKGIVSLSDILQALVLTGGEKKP
T2 sequence (Q13131 whole entry partner): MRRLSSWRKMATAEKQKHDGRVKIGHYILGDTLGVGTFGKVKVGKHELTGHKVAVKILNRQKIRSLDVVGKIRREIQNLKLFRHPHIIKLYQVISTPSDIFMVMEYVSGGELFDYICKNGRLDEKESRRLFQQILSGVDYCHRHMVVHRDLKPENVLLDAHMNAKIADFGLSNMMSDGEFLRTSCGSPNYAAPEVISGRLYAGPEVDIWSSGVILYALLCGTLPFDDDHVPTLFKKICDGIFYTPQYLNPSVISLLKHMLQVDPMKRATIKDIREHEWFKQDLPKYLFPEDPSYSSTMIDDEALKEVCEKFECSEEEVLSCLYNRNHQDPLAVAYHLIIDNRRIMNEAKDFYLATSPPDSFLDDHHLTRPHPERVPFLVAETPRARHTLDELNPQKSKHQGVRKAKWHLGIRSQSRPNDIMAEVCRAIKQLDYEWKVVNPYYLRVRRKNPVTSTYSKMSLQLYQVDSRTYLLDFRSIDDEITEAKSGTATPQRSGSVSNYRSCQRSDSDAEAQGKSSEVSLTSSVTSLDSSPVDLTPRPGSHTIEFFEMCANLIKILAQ
T2 sequence (Q9Y478 2-270 partner limits assumed): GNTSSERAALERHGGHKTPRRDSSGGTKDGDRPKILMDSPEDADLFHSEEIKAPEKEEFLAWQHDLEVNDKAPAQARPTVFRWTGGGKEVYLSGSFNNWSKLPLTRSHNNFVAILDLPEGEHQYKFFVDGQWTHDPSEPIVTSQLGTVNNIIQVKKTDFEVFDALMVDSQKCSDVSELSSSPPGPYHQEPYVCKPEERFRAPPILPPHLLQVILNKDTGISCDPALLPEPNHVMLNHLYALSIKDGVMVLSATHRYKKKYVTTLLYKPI

With `O=C1NC(=O)C(c2c[nH]c3ccccc23)=C1c1c[nH]c2ccccc12`, the residual activity in assay [1] worked out at 44%; in [2] it was 114%; in assay [3], 75%; in assay [4], 72%; in [5], 15%; in [6], 66%. Further, the residual activity is 10% in assay [7], 83% in assay [8] and 24% in assay [9].
As to `COc1ccc(CNC(=O)Nc2ncc([N+](=O)[O-])s2)cc1`, the residual activity in assay [1] worked out at 64%; in assay [3], 109%.
For `N#Cc1c(NC(=O)c2cccc3ccccc23)sc2c1CCCC2`, the residual activity in [1] was determined as 91%; in [2], 87%; in [3], 93%; in assay [4] it was 86%; in assay [5], 97%; in [6] it was 98%. For the same compound, the residual activity in assay [9] came out at 92%; in [10], 88%.
Take `COc1ccc2c(c1)c(C1=C(c3c[nH]c4ccccc34)C(=O)NC1=O)cn2CCCN(C)C`: the residual activity in [1] was 64%; in assay [3], 47%; in assay [4] it was 52%; in assay [5], 11%; in assay [6], 38%; in assay [7], 5%. Further, the residual activity in [8] amounted to 37%; in assay [9], 10%.
On to `O=C1Cc2c([nH]c3ccc(Br)cc23)-c2ccccc2N1`, for which the residual activity in [1] worked out at 56%; in assay [3] it was 72%; in [4], 75%; in assay [5], 44%; in assay [8], 13%; in assay [9] it was 2%.
Regarding `COc1cc2ncnc(Nc3cccc(Cl)c3)c2cc1OC`, the residual activity came to 107% in [1]; 105% in [2]; 101% in assay [3]; 67% in assay [5]; 74% in [7]; 52% in assay [9]. Besides, in [10], the residual activity came to 103%.
As for `O=C(CCCc1ccc(-c2ccccc2F)cc1)Nc1ccc(O)cc1`, the residual activity was 44% in assay [1]; 111% in assay [2]; 94% in [3]; 106% in assay [4]; 89% in [5]; 106% in assay [6]. Moreover, the residual activity in assay [7] was 99%; in [8], 96%; in assay [9], 78%; in [10] it was 99%.
For `O=C(c1cc2cc(O)ccc2[nH]1)c1cc2cc(O)ccc2[nH]1`, the residual activity turned out to be 58% in assay [1]; 111% in assay [2]; 16% in [4]; 1% in [5]; 13% in assay [6]; 3% in assay [7]. The residual activity in assay [8] is 65%; in [9], 20%.
For the compound `COc1cc2nccc(Oc3ccc(NC(=S)NC(=O)c4ccccc4C)cc3)c2cc1OC`, the residual activity turned out to be 47% in assay [1]; 126% in assay [2]; 96% in [3]; 88% in assay [4]; 70% in assay [5]; 81% in assay [8]. Also, the residual activity worked out at 74% in [9] and 88% in assay [10].
For the compound `O=C(NC(NC(=S)Nc1ccc(F)c([N+](=O)[O-])c1)C(Cl)(Cl)Cl)C(c1ccccc1)c1ccccc1` (stereo not given), the residual activity in [1] came to 97%; in assay [2] it was 94%; in assay [3] it was 103%; in assay [4], 90%; in assay [5], 71%; in [6] it was 89%. Also, the residual activity was found to be 77% in [7] and 86% in assay [9].
As for `NC(=O)c1ccc(-c2nc(-c3ccc4c(c3)OCCO4)c(-c3ccccn3)[nH]2)cc1`, the residual activity in assay [1] came to 52%; in [2], 31%; in [3], 0%; in assay [4], 90%; in assay [5], 92%; in [9] it was 91%. Further, the residual activity in assay [10] amounted to 98%.
Take `CCCCc1c(-c2ccc(O)cc2)[nH]c2nccnc12`: the residual activity in [1] is 37%; in assay [2] it was 88%; in assay [3], 34%; in [4], 85%; in assay [5], 71%; in assay [6], 75%. The residual activity in [7] was found to be 67%; in [8] it was 12%; in [9], 16%; in assay [10], 93%.
As to `Nc1ncnc2c1c(-c1ccc(Oc3ccccc3)cc1)cn2C1CCCC1`, the residual activity in assay [1] amounted to 27%; in [2] it was 125%; in assay [4], 99%; in [5] it was 61%; in assay [6], 94%; in [7] it was 63%. Also, the residual activity in assay [8] turned out to be 83%; in [9], 67%; in assay [10], 90%.
